17 molecules from PubChem BioAssay (NCATS) can be followed below.

Assay [1] is described as follows: qHTS profiling of the MIPE4 collection as inhibitors of Plasmodium falciparum (DD2) proliferation (Rep 2) (AID 743346; call rule not given here). Conditions: P. falciparum Dd2 in erythrocytes, SYBR Green DNA, 72 h; at 28.5 µM unless noted. The essentials: (§1)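 Erythrocytes infected with P. falciparum (0.3% parasitemia, 2.5% hematocrit) incubated with compounds 72 h at 37 C, 5% CO2. Lysis with saponin/Triton buffer containing SYBR Green I, overnight at room temperature in the dark; DNA fluorescence (485/535 nm) normalised to 0.29 uM artemisinin and DMSO.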
(In general: Quantitative high-throughput screening tests each substance at several concentrations.)

Assay [2] in a line: qHTS profiling of the MIPE4 collection as inhibitors of Plasmodium falciparum (HB3) proliferation (AID 743347; call rule not given here;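 further: plate controls were DMSO vehicle wells for no effect and artemisinin wells for full effect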). Conditions: P. falciparum HB3 in erythrocytes, SYBR Green DNA, 72 h; at 28.5 µM unless noted. The essentials:
as §1

The nature of assay [3]: High-throughput drug toxicity screening in the BPDCN cell line Cal-1 (AID 1224825; call rule not given here). Conditions: Cal-1 BPDCN cell viability, qHTS; at 45.8 µM (top of the series) unless noted. Summed up:
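Cal-1 cells, 500 per well in phenol-red-free RPMI with 10% FBS, exposed to compounds for 48 hours at 37C, 5% CO2. Viability read by CellTiter-Glo luminescence; percent activity normalized to DMSO (100%) and 9.2 uM bortezomib final (0%).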

Assay [4] is described as follows: qHTS assay for measurement of the activity of small molecule inhibitors on Zika virus induced Caspase-3 activity in human iPSC derived neural progenitor cells (hNPCs) (AID 1224857). Further: % of control where 0% means no effect; nearly all actives have a fitted effect of over 65% in size. The essentials:
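Human iPSC-derived neural progenitor cells pretreated 1 hr with compounds, then infected with Zika virus (2 FFU/cell) for 6 hours at 37 C. Caspase-3/7 measured by Caspase-Glo luminescence; % inhibition calculated from induction scaled to uninfected (0%) and infected (100%) wells.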

Assay [5] in a line: qHTS assay for measurement of the activity of small molecule inhibitors on Zika virus induced Caspase-3 activity in human astrocytoma cells (AID 1224859).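 Further: plate controls were ZIKV-infected untreated cells for no effect and uninfected cells for full effect.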 The essentials:
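SNB-19 astrocytoma cells, 250/well, pretreated 1 h with compounds, then Zika virus at 2 FFU/cell for 6 h at 37 C; Caspase-Glo 3/7 luminescence after 30 min; percent inhibition normalised to uninfected and infected controls.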

Assay [6] is described as follows: qHTS Screen of the MIPE 4.0 Collection Against Ewings Sarcoma (RDES) (AID 1259252). Further: nearly all actives have a fitted effect of over 35% in size. Further: potency means the concentration at half of the fitted maximal effect. The essentials:
(§2)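 Viability screen: 48 h incubation at 37C, 95% humidity, 5% CO2 with serially titrated compound, followed by CellTiter-Glo readout.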

Assay [7] can be described thus: qHTS Screen of the MIPE 4.0 Collection Against Ewings Sarcoma (EW8) (AID 1259255). Further: nearly all actives have a fitted effect of over 35% in size. Further: potency means the concentration at half of the fitted maximal effect.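 On viability: 100% = DMSO-treated cells and 0% = medium-only wells without cells.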 Summed up:
as §2

The nature of assay [8]: qHTS Screen of the MIPE 4.0 Collection Against Ewings Sarcoma (TC32) (AID 1259256). Further: nearly all actives have a fitted effect of over 45% in size. Further: potency means the concentration at half of the fitted maximal effect. The essentials:
as §2

Assay [9] is described as follows: qHTS Screen of the MIPE 4.0 Collection Against Ewings Sarcoma (TC71) (AID 1259253). Further: nearly all actives have a fitted effect of over 40% in size. Further: potency means the concentration at half of the fitted maximal effect. The essentials: as §2

Inconclusive results are not listed. Calls of active or inactive are those of the source. Unless noted, the call rests on the fitted dose curve; in most records, active means well fitted inhibition curve with a large enough effect; inconclusive means small, poorly fitted or top-dose-only effect; inactive means no such curve, though single readings can be large or run the other way.

As for `CNC(=O)c1ccc(Nc2cc(Nc3ccccc3S(=O)(=O)C(C)C)c3cc[nH]c3n2)nc1`, the parasite growth, % of control (lower = inhibition) in [1] is 12.7%. The molecule also registered a growth, % of control in assay [2] of 2.73%. In addition, the viability (% of control) in assay [3] is 3.36%. Moreover, the Potency result in assay [4] and in assay [5] was “inactive” throughout. The Potency in [6] is 5.9 µM (active); in [7] it was 0.59 µM (active); in assay [8], 0.935 µM (active).

With `O=C(Nc1nnc(-c2ccco2)o1)c1cc(-c2ccccc2)nc2ccccc12`, the parasite growth, % of control (lower = inhibition) in assay [1] is 42.6%. The same molecule displayed a growth, % of control in [2] of 18.7%. Moreover, the viability (% of control) in assay [3] came to 17.3%. The Potency result in assay [4] and in assay [5] was “inactive” in each case. In addition, the Potency in assay [7] was 23.5 µM (active); in assay [8], 13.2 µM (active).

Regarding `Cn1cc(-c2ccc3ncc(Cc4ccc5ncccc5c4)n3n2)cn1`, the parasite growth, % of control (lower = inhibition) in [1] worked out at 33.6%. In assay [2], this molecule gave a growth, % of control of 13.9%. In addition, the viability (% of control) in assay [3] is 35.3%. Also, the Potency result in assay [4], in assay [5], in assay [9], in assay [7] and in assay [8] was “inactive” each time.

On to `CCOc1cc2ncc(C#N)c(Nc3ccc(OCc4ccccn4)c(Cl)c3)c2cc1NC(=O)C=CCN(C)C`, for which the parasite growth, % of control (lower = inhibition) in [1] amounted to 12.3%. For the same molecule, in assay [2], the growth, % of control was determined as 2.73%. The viability (% of control) in [3] amounted to 13.3%. Besides, the Potency result in assay [4] and in assay [5] was “inactive” each time. For the same molecule, the Potency in assay [6] was 0.118 µM (active); in assay [9], 2.35 µM (active); in assay [7] it was 6.62 µM (active); in [8], 2.96 µM (active).

For the molecule `C[C@H]1COc2c(N3CCN(C)CC3)c(F)cc3c(=O)c(C(=O)O)cn1c23`, the parasite growth, % of control (lower = inhibition) in assay [1] worked out at 49.2%. In assay [2], this molecule showed a growth, % of control of 60.4%. The viability (% of control) in assay [3] worked out at 100%. Moreover, the Potency entry in [4], in assay [5], in assay [6], in assay [9], in [7] and in assay [8] was “inactive” throughout.

For the molecule `CN(N=O)C(=O)N[C@H]1C(O)OC(CO)[C@@H](O)[C@H]1O` (some centres not stated), the parasite growth, % of control (lower = inhibition) in assay [1] was 114%. In assay [2], this molecule yielded a growth, % of control of 68.3%. Moreover, the Potency result in assay [4], in [5], in assay [6], in [9], in assay [7] and in assay [8] was “inactive” in each case.

Consider `C[N+]1(C)[C@@H]2C[C@@H](OC(=O)C(O)(c3cccs3)c3cccs3)C[C@H]1[C@@H]1O[C@@H]12`, for which the viability (% of control) in assay [3] is 97.5%. Moreover, the Potency entry in assay [4], in assay [5], in [9], in assay [7] and in assay [8] was “inactive” throughout.

On to `Cc1ccc([N+](=O)[O-])cc1S(=O)(=O)N(C)N=Cc1cnc2ccc(Br)cn12`, for which, in assay [1], the parasite growth, % of control (lower = inhibition) stood at 20.1%. This molecule came in with a growth, % of control in [2] of 3.45%. The viability (% of control) in assay [3] is 3.92%. Besides, the Potency result in assay [4] and in assay [5] was “inactive” throughout. Moreover, the Potency in assay [6] is 0.0296 µM (active); in assay [9], 0.0209 µM (active); in assay [7], 0.0372 µM (active); in assay [8], 0.0469 µM (active).

Consider `Cn1cc(C[C@@H](N)C(=O)O)c2ccccc21`, for which the parasite growth, % of control (lower = inhibition) in assay [1] came to 107% [at 9.64 µM]. In [2], this molecule came in with a growth, % of control of 98.8% [at 9.64 µM]. Further, the viability (% of control) in assay [3] worked out at 126% [at 23.2 µM]. In addition, the Potency entry in assay [4], in [5], in [6], in assay [9], in [7] and in [8] was “inactive” throughout.

Consider `NC[C@H]1O[C@H](O[C@H]2[C@@H](O)[C@@H](O[C@H]3O[C@H](CO)[C@@H](O)[C@H](N)[C@@H]3O)[C@H](N)C[C@@H]2N)[C@H](N)C[C@H]1O`, for which the parasite growth, % of control (lower = inhibition) in assay [1] was determined as 78%. In addition, the growth, % of control in [2] is 88.3%. In [3], the viability (% of control) turned out to be 123%. The Potency result in assay [4], in assay [5], in [6], in assay [9] and in assay [7] was “inactive” throughout.

As for `CCc1ccc(C(=O)Nc2cc(CN3CCN(C)CC3)cc(C(F)(F)F)c2)cc1C#Cc1cnc2ccnn2c1`, the parasite growth, % of control (lower = inhibition) in assay [1] stood at 10.5%. Besides, the growth, % of control in assay [2] stood at 3.13%. Further, in assay [3], the viability (% of control) amounted to 4.46%. Besides, the Potency result in assay [4] was “inactive”. The Potency was 20.9 µM (active) in assay [6], 16.6 µM (active) in [7] and 14.8 µM (active) in assay [8].

On to `Nc1ccc(C(=O)Nc2cccc(-c3nc(N4CCOCC4)c4oc5ncccc5c4n3)c2)cn1`, for which the parasite growth, % of control (lower = inhibition) in assay [1] stood at 9.55%. Moreover, the growth, % of control in assay [2] came out at 2.51%. Also, the viability (% of control) in assay [3] is 4.11%. The Potency result in assay [4] and in [5] was “inactive” throughout. Moreover, the Potency was 18.7 µM (active) in assay [6], 16.6 µM (active) in assay [9], 18.7 µM (active) in assay [7] and 16.6 µM (active) in assay [8].

For the molecule `CCCc1nc(C(C)(C)O)c(C(=O)O)n1Cc1ccc(-c2ccccc2-c2nn[nH]n2)cc1`, the parasite growth, % of control (lower = inhibition) in assay [1] was 84.2%. Also, in assay [2], the growth, % of control is 61.6%. Moreover, the viability (% of control) in assay [3] is 103%. The Potency result in [4], in assay [5], in assay [7] and in assay [8] was “inactive” in each case.

In the case of `Cn1cc(-c2cnn3c(N)c(Br)c([C@H]4CCCNC4)nc23)cn1`, the parasite growth, % of control (lower = inhibition) in [1] was determined as 8.07%. The molecule also returned a growth, % of control in [2] of 3.69%. In addition, the viability (% of control) in assay [3] worked out at 14.4%. In addition, the Potency result in assay [4] and in assay [5] was “inactive” throughout. Besides, the figures for the Potency in assay [6], in assay [9] and in assay [7] were 0.332 µM (active), 0.118 µM (active) and 0.148 µM (active), respectively.

In the case of `CC(C)[C@H](CO)Nc1nc(Nc2cccc(Cl)c2)c2ncn(C(C)C)c2n1`, the parasite growth, % of control (lower = inhibition) in assay [1] is 17.2%. Also, in assay [2], the growth, % of control was found to be 5.25%. In assay [3], the viability (% of control) was determined as 1.87%. In addition, the Potency entry in [4] and in [5] was “inactive” in each case. For the same molecule, the Potency in [6] was 5.9 µM (active); in [7] it was 16.6 µM (active); in assay [8], 10.5 µM (active).

On to `C=C[C@@H]1CN2CCC1C[C@H]2[C@H](O)c1ccnc2ccc(OC)cc12` (some centres not stated), for which, in assay [1], the parasite growth, % of control (lower = inhibition) is 15.1%. In addition, in [2], the growth, % of control is 12.1%. Moreover, the viability (% of control) in assay [3] is 70%. Moreover, the Potency entry in assay [4], in [5], in [9], in [7] and in [8] was “inactive” each time.

With `CCOC(=O)N1CCN([N+]([O-])=NOc2ccc([N+](=O)[O-])cc2[N+](=O)[O-])CC1`, the parasite growth, % of control (lower = inhibition) in assay [1] stood at 70.7%. Also, in assay [2], the growth, % of control was 60.8%. Further, the viability (% of control) in [3] was found to be 13.5%. For the same molecule, the Potency result in assay [4] and in assay [5] was “inactive” in each case. Moreover, the Potency was 16.6 µM (active) in [6], 10.5 µM (active) in assay [9], 3.32 µM (active) in assay [7] and 3.72 µM (active) in assay [8].
